# Compounds with a hit are over-represented: about 2% of the library has one in this group of screens.
# APOBEC3A inh = APOBEC3A ssDNA deaminase inhibitors, primary screen, selectivity assay for APOBEC3G inhibitor project, biochemical, FAM/TAMRA oligo cleavage fluorescence | actives 0.41% (n = 330,000) | DNA dC->dU-editing enzyme APOBEC-3A (Homo sapiens), P31941 | recombinant A3A, FAM/TAMRA ssDNA deamination fluorescence | inhibition, % at 20 µM | AID 493011, 2011;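 active = at least 40% inhibition at 20 µM here, with at most 30% in a related deaminase screen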;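 also: plate controls were A3A with DMSO for no effect and wells lacking A3A enzyme for full effect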
# Target sequence (P31941 whole entry, looked up): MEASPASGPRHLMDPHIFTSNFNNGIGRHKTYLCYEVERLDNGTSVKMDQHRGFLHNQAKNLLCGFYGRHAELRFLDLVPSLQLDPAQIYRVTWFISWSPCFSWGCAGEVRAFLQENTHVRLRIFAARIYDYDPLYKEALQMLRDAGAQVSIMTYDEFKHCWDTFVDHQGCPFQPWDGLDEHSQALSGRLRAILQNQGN
# HGIII-sPLA2 inh = human group III sPLA2 inhibitors, primary screen, biochemical, QFRET, BODIPY PC-A2 liposome substrate; Group 3 secretory phospholipase A2 (Homo sapiens), Q9NZ20; QFRET BODIPY PC-A2 liposome hydrolysis, fluorescence; inhibition, % at 12.2 µM; actives 0.56% (n = 370,000); AID 743126, 2013;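 active = inhibition above mean plus 3 SD of compounds lying within the high and low control bounds, cut at about 19% in these data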;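 also: 0% = median of test compound wells and 100% = no enzyme DMSO wells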
# A3G deaminase = APOBEC3G DNA deaminase inhibitors, primary screen, biochemical, fluorescence, single-stranded DNA substrate, uHTS; DNA dC->dU-editing enzyme APOBEC-3G (Homo sapiens), Q9HC16; recombinant A3G, ssDNA deamination FAM/TAMRA fluorescence; inhibition, % at 20 µM; actives 0.28% (n = 330,000); AID 493012, 2011;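 active = inhibition of at least 40% at 20 µM, with no more than 30% in the related APOBEC3A deaminase screen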;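 also: plate controls were DMSO wells with A3G for no effect and wells lacking A3G enzyme for full effect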
# Fh CTSL1 inh = Fasciola hepatica cathepsin L1 inhibitors, primary screen, counter-screen for PFM18AAP inhibitor project, biochemical, QFRET, fluorogenic peptide substrate. AID 1906, 2009. actives 0.49% (n = 300,000). inhibition, % at 5.96 µM. recombinant F. hepatica cathepsin L1, Z-Leu-Arg-MCA fluorescence;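 active = inhibition above the mean of all tested compounds plus 3 SD, set per screening campaign, cut at about 17% in these data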;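 also: 0% = plate median of test compound wells and 100% = 1 µM Z-Phe-Ala-diazomethylketone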
# NALP1 inh = NALP1 inflammasome inhibitors in reconstituted yeast, colorimetric, S. cerevisiae, triplicate retest; inhibition, % at 10 µM; S. cerevisiae NALP1/ASC/caspase-1 growth, X-gal OD620, 72 h; actives 0.61% (n = 280,000); in the data active = inhibition mostly above about 24%, no sharp cut-off; inactive = mostly below about 32%
# * marks the source's active call; other numbers are inactive results; x = no result given.
SMILES,APOBEC3A inh,HGIII-sPLA2 inh,A3G deaminase,Fh CTSL1 inh,NALP1 inh
COc1ccc2nc3cc(Cl)ccc3c(C#N)c2c1,9.0,-1.1,-1.9,19.4*,7.6
Cc1ccccc1CSCC(=O)NC(=O)NCc1ccco1,17.3,12.2,11.7,4.4,-9.9
Cc1ccc(C)c(SCC(=O)Nc2cccnc2Cl)c1,3.1,8.3,-2.7,3.4,33.2*
Cc1cccc(-c2cccc3c4c([nH]c23)[C@@H]2C[C@H](N(C)C(=O)NC3CCCCC3)[C@H]([C@H](C)O)C(=O)N2CC4)c1,x,-31.1,x,x,x
O=C(Cc1ccc(Cl)cc1)Oc1cccc2cccnc12,x,x,x,0.8,78.1*
Nc1ccc2ccc(N)cc2c1,x,-1.1,x,x,x
CN(Cc1cn(Cc2ccccc2)nn1)S(=O)(=O)c1ccccc1Br,x,7.3,x,x,x
CCNc1nc(NC(C)C)nc(N(C#N)CC(=O)OC)n1,2.4,-11.3,7.8,71.4*,10.4
O=S1(=O)c2c(cccc2N2CCSCC2)Oc2ccccc2CN1Cc1cn(Cc2ccc(C(F)(F)F)cc2)nn1,x,-10.6,x,x,x
O=C(CSc1ncn[nH]1)N1CCOCC1,-4.2,4.8,-2.6,59.9*,27.1
O=C1c2ccccc2COc2ccc(O)cc21,-0.5,1.8,-6.3,21.0*,-1.1
Cc1ccc2c(c1)-c1c(cnn1CC(=O)N(CCC#N)c1ccccc1)CO2,0.6,-1.2,-0.3,47.0*,-18.1
CCOP(=O)(OCC)/C(=C/N1CCCCC1)NC(=O)c1ccccc1,-4.5,2.9,-6.8,4.3,34.0*
NC(=O)C(Cc1ccccc1)N1C(=O)c2ccccc2C1=O (stereo not given),4.9,4.5,-3.8,18.8*,13.4
Fc1cccc(/C=N/Nc2ccc3ccccc3n2)c1,-2.3,20.0*,-4.8,1.0,14.7
CN(C)CCCN(Cc1ccccc1)C(=S)Nc1ccc(F)c(Cl)c1,0.6,-2.0,-3.1,-3.5,33.4*
Cc1ccc(OC[C@@H](O)CN2CCC(C(O)(c3ccccc3)c3ccccc3)CC2)cc1,x,-15.7,x,x,x
COc1ccc(S(=O)(=O)N2CCC(C(=O)NCCC(=O)NC3CC3)CC2)cc1,-8.1,7.1,-6.2,-1.4,34.0*
O=C(NNc1ccccc1[N+](=O)[O-])Nc1ccccc1,4.6,x,-1.0,-0.6,-3.7
O=C(COc1ccc(F)cc1Cl)Nc1nnc(-c2ccc(F)c(F)c2)o1,x,-1.1,x,x,x
COc1ccc(OCC(=O)Nc2nnc(S(=O)(=O)N3CCCCCC3)s2)cc1,-0.7,-8.3,-1.9,-1.0,0.8
CCC(CC)NC(=O)O[C@H]1CC[C@@]23CCCN2C(=O)CCC[C@H]3[C@H]1C,x,0.3,x,x,x
Cc1ccc(C(C(=O)NC2CCCCC2)N2CCCC2)cc1 (stereo not given),-4.1,-1.5,-4.9,-3.5,24.0
O=C(N/N=C1\C/C(=N\NC(=O)c2ccncc2)c2ccccc21)c1ccncc1,-4.1,2.7,1.3,42.5*,-1.7
O=C(c1cc2cccc([N+](=O)[O-])c2oc1=O)N1CCOCC1,-2.9,16.7,-10.3,29.3*,26.9
SMILES,APOBEC3A inh,HGIII-sPLA2 inh,A3G deaminase,Fh CTSL1 inh,NALP1 inh
Cc1cc(C)cc(NC(=O)O[C@@H]2CC[C@@]34CCCN3C(=O)CCC[C@H]4C2)c1,x,2.1,x,x,x
COC(=O)Nc1ccc(S(=O)(=O)N2CCC(C(=O)N3CCCC(C)C3)CC2)cc1 (stereo not given),0.5,-8.4,-5.0,1.9,37.8*
Cc1ccc(N(NC(=O)C(O)(c2ccccc2)c2ccccc2)C(=O)CCl)cc1,-2.4,-9.3,-4.5,81.3*,10.6
COC(=O)[C@]12C[C@H](CC(=O)NCc3cccc4ccccc34)C(=O)N(Cc3ccco3)C1=C[C@H](C1CCCC1)O[C@@H]2C,x,-13.1,x,x,x
S=c1[nH]nc(-c2cccc(Br)c2)o1,-5.3,1.5,-0.5,-4.2,-17.4
CCOC(=O)[C@@]12CCC3=C1N(CCC3)C(=O)[C@H](CC(=O)NCc1ccc(C)o1)C2,x,-7.1,x,x,x

# High-throughput results: PubChem BioAssay, several laboratories
